L3MBTL1 block = inhibitors of human L3MBTL1; Q9Y468; AlphaScreen L3MBTL1–H3K9me1 peptide binding; Potency, µM (titrated, usually from 57.1 µM), without a hit: at the highest dose activity, negative = inhibition, actives largely listed as inhibitors; hit rate 0.66% among 230,000; AID 485360; also: % is scaled to controls: 0 for no effect and ±100 for the full control effect; nearly all actives have a fitted effect of over 60% in size
Target sequence (Q9Y468 whole entry, looked up): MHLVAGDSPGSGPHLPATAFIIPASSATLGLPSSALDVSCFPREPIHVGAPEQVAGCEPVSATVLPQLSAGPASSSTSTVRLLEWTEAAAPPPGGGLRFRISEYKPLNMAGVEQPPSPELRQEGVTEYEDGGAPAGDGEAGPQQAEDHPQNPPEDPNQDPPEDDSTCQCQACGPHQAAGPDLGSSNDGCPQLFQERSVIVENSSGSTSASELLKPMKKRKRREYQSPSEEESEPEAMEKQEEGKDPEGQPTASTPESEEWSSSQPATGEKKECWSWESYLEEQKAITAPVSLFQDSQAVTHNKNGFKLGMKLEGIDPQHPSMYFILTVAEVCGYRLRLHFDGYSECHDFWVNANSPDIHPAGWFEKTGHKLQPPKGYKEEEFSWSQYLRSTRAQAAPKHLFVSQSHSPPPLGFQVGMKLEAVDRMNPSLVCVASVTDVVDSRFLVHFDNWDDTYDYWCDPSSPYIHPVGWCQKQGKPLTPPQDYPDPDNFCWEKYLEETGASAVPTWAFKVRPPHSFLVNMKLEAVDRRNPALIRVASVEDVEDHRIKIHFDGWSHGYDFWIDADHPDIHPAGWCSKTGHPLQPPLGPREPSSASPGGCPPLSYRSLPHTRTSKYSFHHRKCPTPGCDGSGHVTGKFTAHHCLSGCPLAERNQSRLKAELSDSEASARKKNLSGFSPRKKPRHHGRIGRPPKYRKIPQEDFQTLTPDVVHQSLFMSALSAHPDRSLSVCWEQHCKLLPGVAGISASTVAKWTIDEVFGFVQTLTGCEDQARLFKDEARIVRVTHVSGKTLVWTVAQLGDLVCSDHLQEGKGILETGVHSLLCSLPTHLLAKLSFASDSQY
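AlphaScreen proximity signal between nickel-chelate acceptor and streptavidin donor beads (final 10 ug/mL) reports binding of 50 nM L3MBTL1 to 75 nM biotin-H3 K9me1 peptide; complex incubated with compounds 30 min at room temperature; cefsulodin titration as control.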
BAZ2B block = inhibitors of human BAZ2B bromodomain; AlphaScreen BAZ2B-H3K14Ac peptide displacement; AID 504333; hit rate 4.4% among 360,000; Q9UIF8; Potency, µM (highest dose often 114 µM), inactives show top-dose activity change, negative = inhibition, hits mostly inhibitors; also: % is scaled to controls: 0 for no effect and ±100 for the full control effect; nearly all actives have a fitted effect of over 60% in size
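Multi-concentration screen (max 110 uM) measuring displacement of acetylated histone H3 peptide from BAZ2B by AlphaScreen, using 50 nM protein, 50 nM peptide and 10 ug/mL streptavidin donor plus Ni-chelate acceptor beads.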
HP1b binding inh = inhibitors of HP1-beta chromodomain binding to methylated histone tails. P83916. AlphaScreen HP1-beta / biotin-H3K9me3 peptide binding. Potency, µM (series often up to 114 µM), without a hit: at the top dose activity change, negative = inhibition, most hits filed as inhibitors. hit rate 0.56% among 390,000. AID 540317; also: nearly all actives have a fitted effect of over 70% in size
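HP1-beta protein (50 nM final) preincubated 30 min at room temperature with biotinylated H3(1-18)K9me3 peptide (50 nM) in PBS pH 7.4, 0.01% Tween-20, then compound added for 30 min. AlphaScreen streptavidin donor/nickel chelate acceptor beads (10 ug/mL final), 30 min dark, luminescence read.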
G9a block = inhibitors of human histone lysine methyltransferase G9a | Q96KQ7 | G9a H3K9 monomethylation, AlphaScreen, 2 h | Potency, µM (highest dose often 102 µM), without a hit: at the top dose activity, negative = inhibition, hits mostly inhibitors | hit rate 8.8% among 350,000; also: % is scaled to controls: 0 for no effect and ±100 for the full control effect; nearly all actives have a fitted effect of over 75% in size
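Enzyme 20 nM + cpd, 15 min RT; add b-H3K9 pep 500 nM / SAM 20 uM; 2 h RT; anti-H3K9me1 Ab 0.5 ug/mL + SA donor / anti-rabbit acceptor beads 20 ug/mL each, 10 min; AlphaScreen read.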
JMJD2A Tudor = inhibitors of human JMJD2A Tudor domain; hit rate 4.4% among 390,000; Potency, µM (doses to about 114 µM), for inactives: at the top dose activity change, negative = inhibition, actives largely listed as inhibitors; AlphaScreen JMJD2A-Tudor / H3K4me3 peptide binding; AID 504339; also: % is scaled to controls: 0 for no effect and ±100 for the full control effect; nearly all actives have a fitted effect of over 50% in size
Sfp PPTase inh = inhibitors of Bacillus subtilis Sfp phosphopantetheinyl transferase. Biochemical Sfp PPTase activity, qHTS. hit rate 3.5% among 310,000. Potency, µM, inactives show largest response in the series, negative = inhibition, actives largely listed as inhibitors. Q9F4F7. AID 1490;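 also: the enzyme is Sfp with the accession as filed and its product quenches rhodamine fluorescence; 0% = enzyme reaction without inhibitor and -100% = no enzyme wells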
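Compounds were incubated with enzyme (final 15 nM) for 15 min at room temperature before substrate addition started the reaction. Fluorescence at 525 nm excitation, 598 nm emission was recorded immediately and after 30 minutes.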
* = called active by the depositor; u = inconclusive; x = not tested or not shown; ! = not confirmed by another sample; [ ] = dose if it differs, or a comment. Rows were chosen to be rich in hits. Some 12% of all compounds tested hit in one or more screens of this group. Calls follow the shape of the dose curve; as a rule, active = well fitted curve in the direction sought with a large enough effect; inconclusive = small, poorly fitted or top-dose-only effect, or another doubt; inactive = no such curve, though single readings can be large; an effect the other way counts as inactive or inconclusive. Potency is read from the fitted curve at half-maximal effect.

SMILES	L3MBTL1 block	BAZ2B block	HP1b binding inh	G9a block	JMJD2A Tudor	Sfp PPTase inh
CCOC(=O)c1c(/N=C/c2c(O)n(-c3cccc(C)c3)c(=O)[nH]c2=O)sc2c1CCCC2	0%	-31%	-4%	u	-27%	u
COC(=O)[C@@H]1C[C@H](OC(C)=O)C(=O)[C@H]2[C@@]1(C)CC[C@H]1C(=O)O[C@H](c3ccoc3)C[C@]21C	x	x	x	u	x	-2%
Cc1cccc(N2C(=O)NC(=O)/C(=C\c3ccc(N4CCOCC4)cc3)C2=O)c1	-6%	-13%	u	u	-5%	25µM*
OC[C@@H](O)[C@H]1O[C@@H]2OC(C(Cl)(Cl)Cl)O[C@H]2[C@H]1O (some centres not stated)	x	x	x	3%[12.7 µM]	x	15%
O=C(N/N=C/c1c(O)n(Cc2ccccc2)c(=O)[nH]c1=O)c1ccccc1O	14%	u	12%	u	u	0%
C=C(C)C(=O)CP(=O)(OCC)OCC	x	x	x	x	x	-4%
CC(C)c1ccc(N2C(=O)NC(=O)/C(=C\C=C\c3ccco3)C2=O)cc1	x	-27%	1%	u	u	-18%
O=C(Nc1ccccc1)N1CC2(CCN(C(=O)Oc3ccccc3)CC2)C1	x	x	x	-4%[12.7 µM]	x	8%
O=C(c1ccc(CNS(=O)(=O)c2ccc(Br)cc2)cc1)N1CCC2(CC1)OCCO2	-5%	-7%	15%	7%	9%	4%
Clc1ccc2[nH]c3c(c2c1)CCNC3	x	-26%	15%	79µM*	-18%	3%
CC(C)[C@@]1(NC(=O)[C@@H]2C=C3c4cccc5[nH]cc(c45)C[C@H]3N(C)C2)O[C@@]2(O)[C@@H]3CCCN3C(=O)[C@H](Cc3ccccc3)N2C1=O	-20%	-35%	x	8.9µM*	x	u
O=Nc1c(O)c2ccccc2c2ccccc12	x	x	u	x	56µM*	x
O=C(Oc1ccccc1)N1CCC[C@@]2(CCN(Cc3cc(C(F)(F)F)cc(C(F)(F)F)c3)C2)C1	x	x	x	-1%[12.7 µM]	x	10%
C=C(C)Cn1c(-c2cccs2)n[nH]c1=S	-3%	-18%	-11%	14µM*	5.6µM*	-16%
Cc1cccc(N2C(=O)NC(=O)/C(=C/c3ccc(N4CCOCC4)cc3)C2=O)c1	-7%	x	23%	u	-12%	50µM*
O=P1(Oc2ccccc2)CC=CC(COCc2ccccc2)O1 (configuration not stated)	x	x	35%	x	1%	12%
CC(=O)C1=C(O)[C@@H]2[C@@H]3c4c[nH]c5cccc(c45)C[C@@H]3C(C)(C)N2C1=O	x	x	x	x	x	-15%
COc1ccc(OC)c(N2C(=O)NC(=O)C3(Cc4cc(C)ccc4N(C)C3)C2=O)c1 (configuration not stated)	0%	-3%	11%	8.9µM*	-29%	-20%
C1=C(c2c[nH]c3ccccc23)CCN(Cc2ccccc2)C1	x	-20%	-1%	-47%	-22%	12%
C[C@]12CC[C@@H]3c4ccc(O[C@@H]5O[C@H](C(=O)O)[C@@H](O)[C@H](O)[C@H]5O)cc4CC[C@H]3[C@@H]1C[C@@H](O)[C@@H]2O	x	-1%	25%	u	-12%	79µM*
C[N+](C)(C)c1ccccc1	-13%	-13%	17%	20µM*	u	-5%
COc1cc2c(cc1OC)C1C(=O)c3ccc4c(c3OC1CO2)CC(C(C)C)O4 (configuration not stated)	x	x	-28%[57 µM]	x	45µM*	x
C=C[C@@H]1CN2CC[C@H]1C[C@H]2[C@H](O)c1ccnc2ccccc12	x	x	x	6%[59 µM]	x	18%
C[n+]1ccc(-c2cc[n+](C)cc2)cc1	x	x	19%	x	-12%	x
C[C@]12C=CC(=O)C=C1CCC1C2=CC[C@]2(C)[C@@H](C(=O)CN3CCN(c4cc(N5CCCC5)nc(N5CCCC5)n4)CC3)CC[C@@H]12 (some centres not stated)	x	x	x	40µM*	x	x
SMILES	L3MBTL1 block	BAZ2B block	HP1b binding inh	G9a block	JMJD2A Tudor	Sfp PPTase inh
COc1ccc(/C=C2\C(=O)NC(=O)N(Cc3ccccc3)C2=O)c(OC)c1OC	36%	-16%	17%	x	-14%	35µM*
CC1CC[C@@]2(OC1)OC1C(O)C3C4CC[C@H]5CC(O[C@@H]6O[C@@H](CO)[C@H](OC7OC(CO)C(O)C(OC8OCC(O)C(O)[C@H]8O)[C@@H]7O[C@@H]7OC(CO)[C@H](O)[C@@H](O[C@@H]8OC(CO)C(O)C(O)C8O)C7O)C(O)C6O)C(O)C[C@]5(C)C4CC[C@]3(C)C1C2C (some centres not stated)	x	x	x	5%[2.33 µM]	x	2%
CN1C(=O)N(C)C(=O)C2(Cc3cc([N+](=O)[O-])ccc3N(C)C2)C1=O	-12%	-6%	30%	0%	-1%	20%
C/C(O)=C(/C#N)C(=O)Nc1cc(Br)ccc1Br	x	x	x	x	x	8%
NC(=S)c1cn(C2OC(CO)C(O)C2O)c2ncnc(N)c12 (configuration not stated)	-10%	-19%	-9%	10µM*	-12%	7.9µM*
Cc1ccc(S(=O)(=O)N[C@@H](CCCCN)C(=O)CCl)cc1	x	x	59%	28µM*	u	-23%
COc1ccc(CCNC(=O)c2ccc3c(c2)N=C(C)c2cc(C)ccc2S3)cc1OC	x	-31%	-4%	-50%[59 µM]	u	x
CCOc1ccc2c3c1O[C@H]1[C@@H](O)C=C[C@H]4[C@@H](C2)N(C)CC[C@@]341	x	x	x	-44%[2.33 µM]	x	15%
COc1ccccc1N1C(=O)NC(=O)/C(=C/c2ccc3c4c(cccc24)CC3)C1=O	u	u	11%	8.9µM*	u	11µM*
O=C(COc1ccc(Cl)cc1)N1CCN(C2CCCC2)CC1	x	50µM*	u	8.9µM*	20µM*	-6%
CC1=CC2/C=C(\C)CCC(O)C(O)/C=C/C(=O)C23C(=O)NC(CC(C)C)C3C1C (configuration not stated)	3%	-16%	41%	u	-24%	16µM*
CC(C)(C)C1CCc2onc(C(=O)O)c2C1 (configuration not stated)	8%	-19%	42%	0%	-5%	23%
CC(=O)CC(c1ccccc1)c1c(O)c2ccc(O)cc2oc1=O (configuration not stated)	x	x	x	x	x	-14%
Cn1c(O)c(/C=C2\C=Nc3ccccc32)c(=O)n(C)c1=O	0%	-18%	16%	u	-5%	22%
O=C1NC(=O)N(Cc2ccccc2)C(=O)/C1=C/C=C/c1ccco1	28µM*	35µM*	0%	x	-30%	u
Cn1c(=O)c2[nH]cnc2n(C)c1=O	5%	u	-26%	3.4µM*!	-15%	56µM*!
N#C/C(=C\c1ccc(O)cc1)C(=O)O (tested in a mixture with another compound)	x	x	10%	x	-14%	x
O=C(c1c[nH]cc1-c1ccccc1)c1cccc2ccccc12	u	25µM*	u	25µM*	-12%	17%
CC/C(=N\Nc1ccccc1)c1c(O)n(C)c(=O)n(C)c1=O	-7%	-30%	24%	22µM*	-18%	u
COc1ccc(N2C(=O)NC(=O)/C(=C\c3ccc([N+](=O)[O-])s3)C2=O)cc1	22µM*	32µM*	22µM*	7.9µM*	22µM*	40µM*
O=C1NC(=O)N(c2ccccc2)C(=O)/C1=C\c1ccccc1[N+](=O)[O-]	1%	-8%	12%	28µM*	-9%	22µM*
